Here are results for 36 compounds from PubChem BioAssay.

Structures are written as SMILES. Calls of active or inactive are those of the source.

The test system of the first assay is Wnt5a (protein binding on small-molecule microarray). Briefly: small molecules binding Wnt5a protein – biophysical, small-molecule microarray, 635/667 nm fluorescence, primary screen (AID 1142).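 Further: fluorescence read at 667 nm with signal to noise per printed feature.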 The settings on record: 635 nm fluorescence, higher = more signal.
`CO[C@H]1COC(=O)[C@H](C)COC(=O)[C@H](C)NC(=O)CC=C[C@H]1C`: the composite z-score is 0.108.

On to `COC(=O)[C@H](C)NC(=O)CCC1CC(OC(=O)NCc2ccc3c(c2)OCO3)CC2(CCCC(COC(=O)NCCCN3CCCC3=O)O2)O1` (some centres not stated), for which the composite z-score was 0.151.

The compound `COc1ccc(COC(=O)NN=C2C[C@@H](O)[C@@H](O)[C@@H]3[C@@H]4C(=O)N(C[C@@H]5CCCO5)C(=O)[C@@H]4CC[C@@H]23)cc1` had a composite z-score of 0.0073.

Turning to `COc1ccc(COC(=O)NN=C2C[C@@H](O)[C@@H](O)[C@@H]3[C@@H]4C(=O)N(C(C)(C)C)C(=O)[C@@H]4CC[C@@H]23)cc1`, the composite z-score was 0.211.

The compound `CCOC(=O)[C@H](CC(C)C)NC(=O)CCC1CC(OC(=O)NCc2ccc3c(c2)OCO3)CC2(CCCC(COC(=O)NCc3ccccc3)O2)O1` (some centres not stated) registered a composite z-score of -0.0368.

For `CC(C)[C@H](NC(=O)OC(C)(C)C)[C@@H](O)CC(=O)C(C)(C)C`, the composite z-score is -0.103.

Tested on in a further assay: not listed separately
Briefly: ATP-based viability of Huh7 replicon cells – cell-based, CellTiter-Glo luminescence, basal, 48 h, cytotoxicity control for HCV replication inhibitor project, primary screen (AID 1143).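 Further: Huh7 hepatoma cells carrying a hepatitis C replication reporter with no stimulus; test concentration not given here.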 The conditions noted are these: higher = more signal, called active from +8 up or from −8 down.
Consider `CO[C@H]1COC(=O)[C@H](CCSC)NC(=O)CC=C[C@@H](C)[C@H](OC)COC(=O)[C@@H](OCc2ccccc2)C=C[C@@H]1C`, for which the z-score is -1.45 (inactive).

In the case of `COC(=O)[C@H](C)NC(=O)CCC1CC(OC(=O)NCCc2ccc(F)cc2)CC2(CCCC(COC(=O)NCCc3ccccc3OC)O2)O1` (some centres not stated), the z-score was 0.137 (inactive).

Turning to `CC(C)CN1CCc2nc(-c3ccccc3)c3c(c2C1)CO[C@@H](C)C3`, the z-score was -0.718 (inactive).

On to `CC(C)[C@@H](OCc1ccccc1)[C@H](C)CON=C1[C@H]2CCn3c(=O)n(-c4ccccc4)c(=O)n3[C@H]2[C@H](O)[C@@H]2O[C@H]12`, for which the z-score is -0.367 (inactive).

For the compound `CON=C(C)CCN1CCc2nc(-c3ccccc3)c(-c3ccccc3)cc2C1`, the z-score is -4.2 (inactive).

Take `COc1ccc(OC[C@H]2CN3[C@@H](CC[C@@H](C)[C@@H]3c3ccc(Br)cc3)C(=O)O2)cc1`: the z-score was -0.202 (inactive).

In the case of `O=C(NN=C1C[C@@H](O)[C@@H](O)[C@@H]2[C@@H]3C(=O)N(c4ccc(F)cc4F)C(=O)[C@@H]3CC[C@H]12)OCc1ccccc1`, the z-score was -0.845 (inactive).

With `COC(=O)[C@H](C)NC(=O)CCC1CC(OC(=O)NCc2cccc3ccccc23)CC2(CCCC(COC(=O)NCc3ccccc3)O2)O1` (some centres not stated), the z-score was -1.12 (inactive).

In the case of `O=C1C2=CC[C@H]3C(=O)N(C4CCCCC4)C(=O)[C@H]3[C@H]2[C@H](O)[C@@H]2O[C@H]12`, the z-score is -8.35 (active).

For the compound `C#CCCCON=C1C[C@@H](O)[C@@H](O)[C@@H]2[C@@H]3C(=O)N(C[C@@H]4CCCO4)C(=O)[C@@H]3CC[C@H]12`, the z-score is 0.119 (inactive).

Turning to `O=C1[C@H]2CCn3c(=O)n(-c4ccccc4)c(=O)n3[C@H]2[C@H](O)[C@@H]2O[C@H]12`, the z-score is 0.332 (inactive).

Regarding `CC(=O)OC[C@H]1O[C@H](CC=NOCC[C@@H]2C=C[C@H](OC(C)=O)[C@@H](COC(C)=O)O2)C=C[C@@H]1OC(C)=O`, the z-score was 0.366 (inactive).

For the compound `CCCNC(=O)OC[C@H]1O[C@H](CCON=C[C@@H](C)[C@H](OCc2ccccc2)C(C)C)C=C[C@@H]1Oc1ccc(OC)cc1`, the z-score is -1.1 (inactive).

For `CC(CCC(=O)OC[C@H]1O[C@H](C#Cc2ccccc2)C=C[C@@H]1Oc1ccc(C)cc1)=NOC(C)CN1CCCCc2nc(C)c(C)cc21` (some centres not stated), the z-score was -1.13 (inactive).

Turning to `CCN1C(=O)[C@H]2[C@H]3[C@H](O)[C@H](O)CC(=NNC(=O)OCc4ccccc4)[C@H]3CC[C@H]2C1=O`, the z-score is -0.0436 (inactive).

For the compound `CO[C@@H](C(C)C)[C@@H](C)C1OC(=O)CC1O` (some centres not stated), the z-score was 0.265 (inactive).

Take `CC(C)=NOC(C)CN1CCCc2nc(C)c(C)cc21` (configuration not stated): the z-score was 0.431 (inactive).

`CO[C@@H]1[C@H](O)CO[C@H]1C=Cc1ccccc1`: the z-score is -0.536 (inactive).

On to `COc1ccc(O[C@H]2C=C[C@@H](C#Cc3ccccc3)O[C@@H]2CO)cc1`, for which the z-score is -4.1 (inactive).

As for `CC(CCC(=O)OC[C@H]1O[C@H](C#Cc2ccccc2)C=C[C@@H]1Oc1ccc(C)cc1)=NOC[C@@H](C)[C@H](OCc1ccccc1)C(C)C`, the z-score was -0.276 (inactive).

For the compound `CC(CCN1CCc2nc(-c3ccccc3)c(-c3ccccc3)cc2C1)=NOC(C)CN1CCCc2nc(C)c(C)cc21` (configuration not stated), the z-score is -1.33 (inactive).

Take `CCOC(=O)[C@H](CC(C)C)NC(=O)CCC1CC(OC(=O)NCc2ccc3c(c2)OCO3)CC2(CCCC(COC(=O)NCCc3ccc(Cl)cc3)O2)O1` (some centres not stated): the z-score was -0.197 (inactive).

Regarding `CC(=O)OC[C@H]1O[C@@H](ON=C(C)CCC(=O)OC[C@H]2O[C@H](C#Cc3ccccc3)C=C[C@@H]2Oc2ccc(C)cc2)[C@H](OC(C)=O)[C@@H](OC(C)=O)[C@@H]1OC(C)=O`, the z-score is -1.1 (inactive).

As for `CC(C)CON=C1C[C@@H](O)[C@@H](O)[C@@H]2[C@@H]3C(=O)N(c4ccc(F)cc4F)C(=O)[C@@H]3CC[C@@H]12`, the z-score is -3.38 (inactive).

On to `CCOC(=O)CCN1C(=O)[C@H]2[C@H]3[C@H](O)[C@H](O)CC(=NO[C@@H]4O[C@H](CO)[C@@H](O)[C@H](O)[C@H]4O)[C@H]3CC[C@H]2C1=O`, for which the z-score is 0.38 (inactive).

On to `CCOC(=O)[C@H](Cc1ccccc1)NC(=O)CCC1CC(OC(=O)NCc2cccc3ccccc23)CC2(CCCC(COC(=O)NCCc3ccc(Cl)cc3)O2)O1` (some centres not stated), for which the z-score is -2.69 (inactive).

Take `CCN1C(=O)[C@H]2[C@H]3[C@H](O)[C@H](O)CC(=NOC[C@@H](O)COCc4ccco4)[C@H]3CC[C@H]2C1=O`: the z-score is 0.337 (inactive).

On to `C#CCCCON=C1C[C@@H](O)[C@@H](O)[C@@H]2[C@@H]3C(=O)N(C4CCCCC4)C(=O)[C@@H]3CC[C@@H]12`, for which the z-score was 0.0192 (inactive).

`COC(=O)[C@H](CCSC)NC(=O)CC=C[C@@H](C)CO`: the z-score is -0.62 (inactive).

For `CCc1cc2c(nc1CC)CCN(CCC(C)=NO[C@@H]1O[C@H](COC(C)=O)[C@@H](OC(C)=O)[C@H](OC(C)=O)[C@H]1OC(C)=O)C2`, the z-score was -1.9 (inactive).

On to `CO[C@H]1COC(=O)[C@H](C)COC(=O)[C@H](C)NC(=O)CC=C[C@H]1C`, for which the z-score was -1.34 (inactive).

`COC(=O)[C@H](C)NC(=O)CCC1CC(OC(=O)NCc2ccc3c(c2)OCO3)CC2(CCCC(COC(=O)NCCCN3CCCC3=O)O2)O1` (some centres not stated): the z-score was -0.849 (inactive).

Turning to `COc1ccc(COC(=O)NN=C2C[C@@H](O)[C@@H](O)[C@@H]3[C@@H]4C(=O)N(C[C@@H]5CCCO5)C(=O)[C@@H]4CC[C@@H]23)cc1`, the z-score was 0.0894 (inactive).

Regarding `COc1ccc(COC(=O)NN=C2C[C@@H](O)[C@@H](O)[C@@H]3[C@@H]4C(=O)N(C(C)(C)C)C(=O)[C@@H]4CC[C@@H]23)cc1`, the z-score is 0.22 (inactive).

As to `CCOC(=O)[C@H](CC(C)C)NC(=O)CCC1CC(OC(=O)NCc2ccc3c(c2)OCO3)CC2(CCCC(COC(=O)NCc3ccccc3)O2)O1` (some centres not stated), the z-score is -0.72 (inactive).

Consider `CC(C)[C@H](NC(=O)OC(C)(C)C)[C@@H](O)CC(=O)C(C)(C)C`, for which the z-score was 0.207 (inactive).
